Bioassay records: PubChem, National Center for Advancing Translational Sciences (NCATS)
SMN2 splice enh = SMN2 splice variant enhancement; HEK293 SMN2-luciferase splicing reporter, luminescence, 30-36 h; Potency, µM (top dose mostly 46.1 µM), for the others: at the top dose activity change, positive = activation, actives largely listed as activators; 2.8% of 210,000 active; also: % of control where 0% means no effect; nearly all actives have a fitted effect of over 55% in size
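HEK293 cells carry an SMN2 minigene-luciferase reporter in which exon 7 inclusion puts luciferase in frame. Cells were seeded at 2000 cells/well, attached for 10-12 hours, then exposed to compounds for 30-36 hours at 37C before ONE-Glo luminescence.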
NPC1 prom act = NPC1 promoter activation; 2.4% of 320,000 active; Huh7 NPC1 promoter luciferase reporter, 24 h; AID 485313; Potency, µM (titrated, usually from 9.22 µM), without a hit: at the top dose activation, actives largely listed as activators; also: % of control where 0% means no effect; nearly all actives have a fitted effect of over 60% in size
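In 1536-well qHTS, Huh7 cells harboring an NPC1 promoter–luciferase construct received compound for 24 h; activation was quantified by luminescence following luciferase reagent addition.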
ELG1 genotoxic = inducers of genotoxicity in HEK293T ELG1-luciferase cells; HEK293T ELG1-luciferase reporter, luminescence, 16 h; Potency, µM (highest dose often 46 µM), inactives show at the highest dose activity change, positive = activation, actives largely listed as activators; 1.3% of 330,000 active; also: % of control where 0% means no effect; nearly all actives have a fitted effect of over 60% in size
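Genotoxicity was scored as increased ELG1-luciferase reporter signal, measured by ONE-Glo luminescence (30 min, room temperature). Compound or vehicle exposure of the HEK293T reporter cells lasted 16 hr at 37°C.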
Rab9 promoter act = Rab9 promoter activation; 2.8% of 320,000 active; Huh7 Rab9 promoter-luciferase reporter, luminescence, 24 h; Potency, µM (titrated, usually from 9.22 µM), inactives show at the top dose activation, negative = inhibition, actives largely listed as activators; also: % of control where 0% means no effect; nearly all actives have a fitted effect of over 60% in size
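Rab9 promoter-driven luciferase in stably transfected Huh7 cells; 1500 cells/well rested 2 h, exposed to compound in DMSO for 24 h at 37 °C, 5% CO2. Luminescence read 10 min after adding luciferase reagent at ambient temperature.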
KinaseGlo FLuc = Kinase-Glo luciferase inhibition (counter-screen). Potency, µM (top dose mostly 38.3 µM), inactives show at the highest dose activity change, negative = inhibition, most hits filed as inhibitors. Kinase-Glo luciferase, ATP luminescence, 8 min. AID 1379. Q27757. 0.28% of 200,000 active; also: % is scaled to controls: 0 for no effect and ±100 for the full control effect; nearly all actives have a fitted effect of over 60% in size
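Light output from Kinase-Glo luciferase with luciferin and 10 uM ATP in 50 mM imidazole pH 7.2, KCl, MgCl2, Tween 20, BSA; compound pin-delivered, 8-min ambient incubation, then luminescence read.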
FLuc modulator = inhibits or activates purified firefly luciferase, miR-21 counter-screen | 6.9% of 360,000 active | Potency, µM (doses to about 57.5 µM), without a hit: at the top dose activity change, negative = inhibition, usual class: inhibitors | purified FLuc, Km substrates, luminescence inhibition;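 also: plate controls were vehicle for no effect and reference inhibitor for full effect; nearly all actives have a fitted effect of over 55% in size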
Target sequence (P08659 whole entry, looked up): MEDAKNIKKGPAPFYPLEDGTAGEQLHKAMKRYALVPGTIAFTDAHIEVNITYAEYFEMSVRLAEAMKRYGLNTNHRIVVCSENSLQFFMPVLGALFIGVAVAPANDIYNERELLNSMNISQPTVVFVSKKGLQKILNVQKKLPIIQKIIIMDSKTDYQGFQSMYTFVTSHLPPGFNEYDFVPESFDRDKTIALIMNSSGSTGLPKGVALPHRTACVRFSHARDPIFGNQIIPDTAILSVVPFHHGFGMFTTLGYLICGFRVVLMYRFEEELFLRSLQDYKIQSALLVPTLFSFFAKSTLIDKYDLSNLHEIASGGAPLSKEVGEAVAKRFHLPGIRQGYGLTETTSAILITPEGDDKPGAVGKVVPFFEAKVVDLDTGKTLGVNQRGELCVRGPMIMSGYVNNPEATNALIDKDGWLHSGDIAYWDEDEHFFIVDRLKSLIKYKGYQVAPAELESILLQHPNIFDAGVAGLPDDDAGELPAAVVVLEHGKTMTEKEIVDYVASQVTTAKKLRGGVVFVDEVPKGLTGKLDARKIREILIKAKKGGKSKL
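Purified P. pyralis luciferase (10nM final) with 10uM D-luciferin and 10uM ATP (Km levels) in 50mM Tris acetate pH 7.5, 10mM Mg acetate, 0.01% Tween-20, 0.05% BSA; qHTS 6-point titration, ~60 µM downward; luminescence read.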
Numbers without * were called inactive; ? = inconclusive; . = no result shown; [ ] = dose if it differs, or a comment. Shown are actives, neighbours in structure and some others; about 7.4% of the full set was active somewhere. Calls follow the shape of the dose curve; as a rule, active = well fitted curve in the direction sought with a large enough effect; inconclusive = small, poorly fitted or top-dose-only effect, or another doubt; inactive = no such curve, though single readings can be large; an effect the other way counts as inactive or inconclusive. Potency is read from the fitted curve at half-maximal effect.

SMILES | SMN2 splice enh | NPC1 prom act | ELG1 genotoxic | Rab9 promoter act | KinaseGlo FLuc | FLuc modulator
CC(C)CC(=O)Nc1ccc2oc(-c3cccnc3)nc2c1 | ? | ? | ? | ? | -5% | 13µM*
Cc1noc(C)c1-c1ccc2ncnc(N(C)Cc3ccco3)c2c1 | 3.5µM* | . | . | . | 1% | .
COc1ccccc1-c1nnc(NC(=O)CSc2nncn2C)s1 | 11µM* | ? | 6% | ? | -2% | 0.76µM*
Cc1nn2cc(-c3ncc(C(F)(F)F)cc3Cl)cnc2c1Br | . | 0.4µM* | ? | 0.32µM* | ? | 1.5µM*
CC(C)(C)c1ccc(C(=O)NNC(=S)NCC2CCCO2)cc1 (stereo not drawn) | -28% | -1% | 0% | 0% | 3% | -12%
CC(C)CCNC(=O)/C=C/c1ccc(Br)cc1 | -6% | 0% | 4% | 5% | -1% | 13µM*
Cc1ccc(OCC(=O)O/N=C(\N)c2ccncc2)cc1C | . | 17% | 18% | ? | . | ?
O=C(Cn1c(SCC(=O)N2CCc3ccccc3C2)nc2ccccc21)NC1CCCC1 | 11µM* | 3% | -1% | 5% | -2% | 5%
Cc1cccc(-c2nsc(SCC(=O)N3CCCC3)n2)c1 | 14µM* | 1.6µM* | ? | 1.4µM* | -5% | 6µM*
Cc1cccc(NC(=O)COc2ccc(Br)cc2)n1 | -10% | 14% | 14% | 11% | -5% | 24µM*
O=C(O)C1CCCCC1C(=O)Nc1ccc2c(c1)OCCO2 (stereo not drawn) | -12% | 2% | 7% | 3% | 2% | -8%
CCOC(=O)c1cc(-c2ccc(C)cc2)n(CCCC(=O)Nc2cc(C)ccc2C)c1 | . | . | . | . | . | -5%
Cc1ccc2nc3c(c(C(=O)OCC(=O)NC4CCS(=O)(=O)C4)c2c1)CCCC3 (stereo not drawn) | 21% | -2% | -2% | -28% | -2% | 0%
CC1=NN(C(N)=S)C(=O)C1N=Nc1cccc(Cl)c1C (stereo not drawn) | . | ? | 7% | 3.5µM* | . | 11µM*
O=C(CSc1nnc(-c2ccc(O)cc2)o1)c1ccc(Br)cc1 | . | . | . | . | . | 1%
O=c1[nH]c(SCCOc2ccccc2F)nc2ccccc12 | . | 12% | 8% | 18% | 1% | 27µM*
Cc1c(C(=O)N2CCN(S(=O)(=O)c3cc(F)ccc3F)CC2)oc2ccccc12 | . | 0% | -3% | -4% | . | .
COc1ccc(NCC(=O)N/N=C/C=C\c2ccccc2)cc1 | 38% | -4% | -2% | 2% | 0% | ?
COc1ccc(OC)c(C(=O)CSc2nnnn2C)c1 | 1% | 18% | -2% | 5% | -4% | -1%
COc1ccc(OCC(=O)NC(=O)c2ccccc2OC)c([N+](=O)[O-])c1 | . | 0% | 4% | 3% | . | -2%
Cc1nc(NC(=O)c2ccco2)sc1C(=O)O | . | 1% | 4% | 0% | . | 11µM*
Cc1ccc(C)c(CN2C(=O)c3ccccc3Sc3ccc(C(=O)NC4CCCC4)cc32)c1 | . | . | . | . | . | -2%
Cc1cc(Cl)ccc1OC(C)C(=O)OCC(=O)Nc1ccc2[nH]c(=O)[nH]c2c1 (stereo not drawn) | . | -4% | -2% | -1% | . | -1%
Cc1nc(NC(=O)c2ccccc2)sc1C | . | 1.8µM* | ? | 1.8µM* | . | ?
O=C(C1=C[C@H](C2CC2)C[C@H](OCCCCO)O1)N1CCOCC1 | . | -2% | 8% | -4% | . | 0%
SMILES | SMN2 splice enh | NPC1 prom act | ELG1 genotoxic | Rab9 promoter act | KinaseGlo FLuc | FLuc modulator
CCC(=O)N1CCN(c2nc3ccccc3s2)CC1 | 2% | ? | 6% | 3.2µM* | -4% | 17µM*
CC(C(Sc1ccccc1N)c1ccccc1)[N+](=O)[O-] (stereo not drawn) | . | -14% | ? | -3% | . | 9.5µM*
Cc1ccc2nc(-c3ccc(NC(=O)COc4ccc(Br)cc4Br)cc3)sc2c1 | 2.8µM* | . | . | . | . | 2.1µM*
O=C(CSc1nc2ccccc2[nH]1)N1CCCCC1 | 10µM* | ? | 8.2µM* | 3.5µM* | 4% | 21µM*
O=C(OCC(=O)C12CC3CC(CC(C3)C1)C2)c1ccc(O)cc1 | . | . | 8% | . | . | .
Cc1ccc(/C=C/c2nc3ccccc3n2S(=O)(=O)c2ccc(Br)cc2)cc1 | . | . | . | . | . | 0.76µM*
COc1ccc(C(=O)N2CCC3(CC2)CN(Cc2ccc(C#N)cc2)C3)cc1 | -21% | . | . | . | -2% | .
CCOc1ccccc1NC(=O)C1=C(C)Nc2ncnn2C1c1ccc(C)o1 (stereo not drawn) | . | . | . | . | . | 2%
COc1cccc(N2CCN(C(=O)Cn3nc(C)n4c(cc5c(OC)cccc54)c3=O)CC2)c1 | -7% | . | . | . | . | -4%
COc1cc(NC(=O)Cn2c(=O)n(C(C)C)c(=O)c3oc4ccccc4c32)cc(OC)c1 | . | . | . | . | . | -2%
N#C/C(C(=O)N1CCOCC1)=C1\Nc2ccccc2S1 | ? | 17% | ? | 9% | -2% | 17µM*
Cc1ccc(F)cc1N=Cc1c(O)c2ccccc2oc1=O | . | -5% | 3% | 2% | . | ?
CS(=O)(=O)Oc1ccc(/C=N/NC(=O)c2ccncc2)cc1 | -5% | -1% | -2% | -1% | -14% | ?
Cc1ccccc1NCC(=O)N/N=C\c1ccc2c(c1)OCO2 | -5% | -5% | 4% | 9% | -2% | ?
Cc1ccc(Nc2nc(C(=O)NCc3ccco3)cs2)cc1 | -15% | 11% | -3% | -2% | -4% | 24µM*
COc1cc2c(cc1OC)CN(c1ccc(C(F)(F)F)cn1)CC2 | . | 27% | ? | 17% | . | 17µM*
COc1ccc(C=Nc2ccc3[nH]ncc3c2)c(O)c1 | -8% | 5% | -8% | -1% | -3% | 6.7µM*
CC(/C=N/NC(=O)c1cccs1)=C\c1ccccc1 | 4µM* | 1µM* | 8% | 0.79µM* | -8% | 2.1µM*
COc1ccccc1NC(=O)c1cc2c(CO)cnc(C)c2oc1=Nc1ccc(OC)c(OC)c1 | . | -8% | -11% | -10% | . | 1%
Cc1nc(-c2ccc(C(=O)Nc3cccc(F)c3)cc2)cs1 | . | 0.089µM* | ? | ? | . | 0.27µM*
Cc1cc(NC(=O)C2CC2)ncc1NC(=O)c1ccccn1 | ? | ? | ? | 2.5µM* | -28% | ?
Cc1cc(NC(=O)c2nn3cccnc3c2Cl)no1 | 10µM* | 1.8µM* | ? | 1.4µM* | -7% | 11µM*
CC(=O)c1c(C)[nH]c(C(=O)OCCOc2ccccc2)c1C | -56% | 0.32µM* | ? | 0.32µM* | 4% | 0.54µM*
